Screening results deposited in PubChem by Sanford-Burnham Center for Chemical Genomics.
Sampled rows, rich in hits. Any-hit rate of the full collection: about 28%.
Mac1 fbg inh = CD11b/CD18-fibrinogen binding inhibition; K562 CD11b/CD18 adhesion to fibrinogen, ATPlite luminescence; Mn2+ added to activate the integrin; AID 1497; inhibition, % at 10 µM; 93,000 compounds, 0.54% hits;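 active = primary inhibition of 50% or more at 10 µM, then 40% or more on retest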
CYP2C19 act = activators of human cytochrome P450 2C19. P33261. recombinant CYP2C19, luciferin-H EGE luminescence; stronger effect = higher value; 0 = fully inhibited enzyme, 1 = untreated enzyme. activation factor at 5 µM. 96,000 tested, under 10 active. AID 1025;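 active = activation factor of at least 2 at 5 µM in the primary screen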;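 also: 0 = wells with 2.5 mM tranylcypromine and 1 = vehicle-only wells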
Target sequence (P33261 whole entry, looked up): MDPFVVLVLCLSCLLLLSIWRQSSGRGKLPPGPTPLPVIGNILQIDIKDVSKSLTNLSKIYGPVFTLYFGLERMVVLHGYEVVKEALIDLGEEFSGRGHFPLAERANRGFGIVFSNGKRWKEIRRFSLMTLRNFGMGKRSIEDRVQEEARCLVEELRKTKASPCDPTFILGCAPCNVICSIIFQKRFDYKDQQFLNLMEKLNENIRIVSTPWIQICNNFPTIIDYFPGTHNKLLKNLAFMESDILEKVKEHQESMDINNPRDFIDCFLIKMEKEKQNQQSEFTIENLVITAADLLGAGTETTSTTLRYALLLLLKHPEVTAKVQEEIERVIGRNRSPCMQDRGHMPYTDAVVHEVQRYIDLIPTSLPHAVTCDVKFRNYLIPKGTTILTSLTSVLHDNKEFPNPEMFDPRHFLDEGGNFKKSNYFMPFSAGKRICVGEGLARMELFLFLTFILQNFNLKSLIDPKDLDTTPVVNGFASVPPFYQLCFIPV
CYP2C19 inhib = human CYP2C19 inhibition. P33261. CYP2C19 Supersomes, luciferin-H EGE luminescence, 30 min. inhibition, % at 5 µM. 96,000 compounds, 21% hits;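 active = CYP2C19 inhibition above a set limit at 5 µM in the primary screen, cut at about 50% in these data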;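 also: plate controls were negative control wells for no effect and 2.5 mM tranylcypromine positive control for full effect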
CYP2C9 activ = activators of human CYP2C9; P11712; recombinant CYP2C9, luciferin-H conversion, luminescence; stronger effect = higher value; factor 1 = untreated enzyme, 0 = blocked; activation factor at 5 µM; 96,000 compounds, 1.4% hits;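 active = activation factor of 2 or more for CYP2C9 at a 5 µM dose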;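 also: 0 = sulfaphenazole-blocked wells and 1 = vehicle-only wells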
CYP2C9 inhib = inhibitors of human CYP2C9; P11712; CYP2C9 Supersomes, luciferin-H conversion, luminescence; inhibition, % at 5 µM; 96,000 compounds, 20% hits; AID 777;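 active = blocking of liver enzyme CYP2C9 beyond about 50% at 5 µM, limit read from the data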
Mac1 fbg enh = CD11b/CD18-fibrinogen binding enhancement. P05107+P11215. K562 CD11b/CD18 adhesion to fibrinogen, ATPlite luminescence. activation, % at 10 µM. 93,000 compounds, 0.07% hits;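 active = 10 µM primary screen giving 50% or more activity, confirmed by 40% or more on retest at that dose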
* = called active by the depositor; . = not tested or not shown.

SMILES	Mac1 fbg inh	CYP2C19 act	CYP2C19 inhib	CYP2C9 activ	CYP2C9 inhib	Mac1 fbg enh
Cc1ccc(S(=O)(=O)N2CCC(C(=O)Nc3nnc(C45CC6CC(CC(C6)C4)C5)s3)CC2)cc1	4.0	0.9	14.0	1.1	-5.0	1.1
N#CC1=C(SCc2ccccc2Cl)NC(=O)C(C(N)=O)C1 (stereo not drawn)	-9.1	1.1	-5.1	1.1	-7.4	-3.5
NC(=O)c1ccsc1NC(=O)COC(=O)COc1ccccc1F	5.3	.	.	.	.	3.7
COc1ccc(C2=Nn3c(nnc3-c3ccccc3OC)SC2)cc1OC	.	0.4	64.6*	0.5	53.3*	.
C=CCOc1c(Br)cc(CNn2nnnc2N)cc1OC	-1.9	0.3	70.5*	0.7	32.2	0.2
O=C(NN1C(=O)c2ccccc2C1=O)C1CCCCC1	.	0.9	11.7	1	4.6	.
CCOC(=O)CSc1nnc(-c2ccccc2)c(=O)[nH]1	2.0	1.1	-12.2	1.1	-8.3	-3.6
CC1CCN(C(c2ccc(N(C)C)cc2)c2nnnn2Cc2ccccc2)CC1 (stereo not drawn)	-9.5	0.7	34.2	0.9	6.1	1.1
CCOc1ccc(CCNC(=O)C2CCN(c3nn4c(=O)cc(C)nc4s3)CC2)cc1	-5.9	0.8	23.2	0.4	64.7*	-6.2
Cc1cccc(NS(=O)(=O)c2ccc3c(c2)OCCO3)c1	8.9	0	99.9*	0.8	18.0	2.7
CCN(C(=O)c1cc(Cl)ccc1OC)C1CCCCC1	-8.5	0.1	94.7*	0	96.3*	0.3
CSc1nc2sc3c(c2c(=O)n1C1CCCCC1)CCN(C)C3	-24.1	0.9	6.7	1.1	-6.4	0.4
Cc1ccc(-n2nnnc2SCC(=O)Nc2ccccc2N2CCCCC2)cc1C	18.7	0.2	79.7*	0.9	11.0	-6.7
CCCCn1cnc2sc(-c3ccccc3)cc2c1=O	.	0.9	14.1	0.7	25.3	.
N#Cc1c(Nc2ccccc2)sc(C(=O)c2ccccc2)c1N	-47.5	0.9	13.9	1	-1.6	-2.4
Cc1cc(C)cc(-c2nnc(SCC(=O)N3CCN(C(=O)c4ccco4)CC3)o2)c1	-0.7	0.5	49.8	2*	-102.6	-3.9
CC(NC(=O)C1C(=O)N(CCO)C2(C)CC1c1ccccc1O2)c1ccccc1 (stereo not drawn)	.	0.9	7.7	0.8	20.1	.
Cc1ccccc1NS(=O)(=O)c1ccc(OCC(=O)N2CCCCC2)cc1	-4.9	0.8	22.5	1	2.2	2.6
O=C(O)CNS(=O)(=O)c1ccc(Br)s1	-7.1	1.1	-9.0	1.1	-7.8	5.7
c1ccc(-n2c(Cc3cn4ccsc4n3)nnc2N2CCOCC2)cc1	-2.6	1.1	-8.1	1.1	-13.3	13.1
COc1ccccc1NC(C)=O	0.6	0.9	8.4	0.9	7.2	-0.9
Cc1cccc(C2CC(c3ccc(Br)cc3)Nc3nc(N)nn32)c1 (stereo not drawn)	4.2	0.2	77.0*	0.5	48.1	-2.3
Cn1c(CN2CCCCC2)nc2cc(NC(=O)c3ccccc3)ccc21	-15.8	0.9	6.9	1	2.4	2.6
O=C(CSc1ncn(-c2ccccc2)n1)Nc1nc2ccccc2s1	12.2	0.4	64.9*	0.4	64.6*	-2.7
COC(=O)C(NC(C)=O)(Nc1nc2ccc(C)cc2s1)C(F)(F)F (stereo not drawn)	-51.9	0.3	74.8*	0.2	78.3*	-0.7
SMILES	Mac1 fbg inh	CYP2C19 act	CYP2C19 inhib	CYP2C9 activ	CYP2C9 inhib	Mac1 fbg enh
Cc1cccc(/C=C2/S/C(=N/N=C3\CC4CCC3(C)C4(C)C)NC2=O)c1 (stereo not drawn)	7.1	1.1	-12.6	0.8	17.2	3.1
O=C(NCCN1CCCC1)c1ccc(Cn2c(=S)[nH]c3cc4c(cc3c2=O)OCO4)cc1	-16.0	0.9	6.2	0.9	10.8	31.4
C/C(N)=C(/C#N)C(=O)CSc1nnc(SCc2ccc(Cl)cc2)s1	-1.2	0.7	30.8	0.3	70.6*	1.0
C=CCSc1nc(C)c2cc(C)cc(C)c2n1	3.2	0.6	37.1	0.8	16.2	-1.5
CN(C)c1nc(SCCOC(=O)c2ccccc2)nc(N(C)C)n1	57.1	0	98.7*	0.4	61.7*	4.5
CCN(CCO)c1nc(SC)nc2c1sc1nc(-c3ccco3)c3c(c12)CCC3	1.4	0.8	21.5	0.8	25.0	116.6*
Cc1cccc(C)c1NC(=O)COC(=O)c1nonc1N	-34.9	0.7	26.3	1.1	-12.0	-3.8
Cc1cc(C(=O)N2CCN(S(C)(=O)=O)CC2)cs1	-11.9	0.4	55.8*	1	1.6	-8.9
CCOc1ccccc1-c1nc(-c2ccncc2)no1	-3.0	0.2	78.0*	1.4	-37.4	-0.6
C=CCOC(=O)C1C(=O)CC(C)(O)C(C(=O)OCC=C)C1c1ccc(OCC)cc1 (stereo not drawn)	-12.4	0.8	22.2	0.8	22.5	6.4
COc1cc(C(=O)N(Cc2cc3cc(C)ccc3[nH]c2=O)CC2CCCO2)cc(OC)c1OC (stereo not drawn)	1.9	0.6	35.1	0.4	63.2*	-4.5
c1ccc2c3c(cc(N4CCOCC4)c2c1)OC1(N2CCOCC2)CCCCC1O3 (stereo not drawn)	15.1	0	95.1*	0.2	79.5*	-2.1
COc1ccc(N=c2oc3cc(O)ccc3cc2C(=O)NCC2CCCO2)cc1 (stereo not drawn)	-10.4	0.9	14.2	0.5	52.0*	43.4
CCSc1nnc(NC(=O)CSc2nc(CC)nc3c2c(=O)n(C)c(=O)n3C)s1	7.2	0.7	29.4	0.7	27.8	3.2
COc1ccc(-n2nc(C(=O)NCC(=O)Nc3ccccn3)c3ccccc3c2=O)cc1	.	0.9	9.6	0.8	21.1	.
N#CC1=C(N)Nc2ncnn2C1c1ccc(F)cc1 (stereo not drawn)	-6.4	.	.	.	.	5.5
COc1ccc2c(c1)c(=O)oc1cc3oc(C)c(C)c3cc12	-2.8	0.3	69.5*	0.8	18.4	50.0
Cc1cc(C)nc(Nc2nc(=O)c3ccccc3s2)n1	-16.4	1	0.2	0.9	10.7	-1.1
NC/C(=N\O)c1ccc(Cl)cc1Cl	14.6	0.2	80.4*	0.5	52.4*	-1.5
O=C(OCc1ccc2c(c1)OCO2)c1ccc(S(=O)(=O)N2CCCC2)cc1	12.2	0.2	82.9*	0	97.4*	4.0
CCc1c(C#N)c(SCCC(=O)Nc2ccc(F)cc2)nc2c1C(=O)CC(C)(C)C2	40.8	0	97.6*	0	97.0*	-4.1
CC1=C(C(=O)OCC(C)C)C23C(=O)c4ccccc4C2(O1)OC(N)=C3C#N (stereo not drawn)	7.6	0.1	86.3*	0.3	68.3*	-2.5
Cc1cccc2cc(CN(Cc3ccco3)C(=O)c3ccncc3)c(=O)[nH]c12	-8.7	0	98.0*	0.1	94.5*	0.7
O=C(NCc1cccs1)C1CCC(CNS(=O)(=O)c2cccs2)CC1 (stereo not drawn)	-25.2	1	-1.6	1	3.6	-3.4
